This is an account of results in the OligoGym collection.
Also: reference of the scale not given here.

The target in one test is PRSS27. Briefly: pooled miR-30 sensor sort-seq; sequence = guide strand. The settings on record: shRNA.
In turn, TTGGTAGCCAAACTCGGTGTCT displayed a sensor-assay potency score (higher = more potent) of -0.152.

On to TCATTCTTGATGGTTTTGGGTT, for which the sensor-assay potency score (higher = more potent) is -0.872.

Sequence TTGCTGTAGAGCAGGTTGCACT showed a sensor-assay potency score (higher = more potent) of -1.36.

The sequence TTACAAATGAGTCTGGTGGGGC yielded a sensor-assay potency score (higher = more potent) of -0.115.

For TGACACGGATGTAGACACCTGG, the sensor-assay potency score (higher = more potent) is -0.413.

TACAGGGACGTCTCAGAGGTGT came in with a sensor-assay potency score (higher = more potent) of -0.7.

As for AAACTCGGTGTCTTTGCTGTAG, the sensor-assay potency score (higher = more potent) is -0.247.

Sequence TAGAGCAGGTTGCACTTGGGTG showed a sensor-assay potency score (higher = more potent) of -0.65.

Sequence TGCAGTTTGGGGATGATCCGAT yielded a sensor-assay potency score (higher = more potent) of 0.0447.

Sequence TAATTGGTGAAGGGCACTGGTG registered a sensor-assay potency score (higher = more potent) of -1.57.

In the next test the target is PRSS35. The test is described as above. The settings on record: shRNA.
TTTCTTTTTGTGAGCACGCTTC: the sensor-assay potency score (higher = more potent) was -0.433.

The sequence TTGAGTCGGCTCAAGAACCAAA returned a sensor-assay potency score (higher = more potent) of -0.83.

With TAATACACAACCAGCATCCTAT, the sensor-assay potency score (higher = more potent) was -0.461.

Consider TACACCTGTCTCTTTCTCCTAA, for which the sensor-assay potency score (higher = more potent) was -0.12.

Sequence TTGTCCAAGATGCTGAACCTGC displayed a sensor-assay potency score (higher = more potent) of -0.668.

In turn, TCACATTTAATACACAACCAGC had a sensor-assay potency score (higher = more potent) of -0.906.

Sequence TTCCTCATCTTCAACAACCCTA had a sensor-assay potency score (higher = more potent) of 0.185.

Sequence TTGGATTCGTCGGACACACTGC came in with a sensor-assay potency score (higher = more potent) of -0.732.

For the sequence TAGAACAAACTATTTCTCCCAT, the sensor-assay potency score (higher = more potent) is 0.0739.

In turn, TTACCATCATCTTAGCATCTGC yielded a sensor-assay potency score (higher = more potent) of -0.234.

The sequence TAACTTTCTGTCTCTATTCTGA yielded a sensor-assay potency score (higher = more potent) of -0.225.

The sequence AAATCTTGAACTTTCACCCTGG displayed a sensor-assay potency score (higher = more potent) of 0.84.

In another test the target is PRSS57. The test is described as above. The settings on record: shRNA.
With TGGTAGTCGGGGTGTGTGGTGA, the sensor-assay potency score (higher = more potent) was -0.823.

TCGGACCTTGGCCTCCATCAGT showed a sensor-assay potency score (higher = more potent) of -1.55.

For ATCGATGCCAAACACCTGCTGG, the sensor-assay potency score (higher = more potent) was -0.864.

Sequence TACACGTCGGGGGTCTTGGGGT gave a sensor-assay potency score (higher = more potent) of -1.06.

For the sequence TGTGGTGAGAGCATCGATGCCA, the sensor-assay potency score (higher = more potent) came out at 0.623.

As for ACACCTGCGTGTACACGTCGGG, the sensor-assay potency score (higher = more potent) is -0.753.

Sequence TCGATGCCAAACACCTGCTGGG came in with a sensor-assay potency score (higher = more potent) of -0.917.

With ACAAAGGCGGACACCTGCGTGT, the sensor-assay potency score (higher = more potent) was -0.414.

AGCATCGATGCCAAACACCTGC showed a sensor-assay potency score (higher = more potent) of -0.826.

In the case of TCTCTGTGGCTGAAGCAGTGGG, the sensor-assay potency score (higher = more potent) was -1.07.

The sequence AAGTCAGACACGAAGCCCCAGC had a sensor-assay potency score (higher = more potent) of -0.91.

In turn, TTCACGGGCAGCATCAGGGCGG yielded a sensor-assay potency score (higher = more potent) of -0.51.

The target of a further test is PRUNE. The test is described as above. The settings on record: shRNA.
As for TTACCTTCCACATAGCTACAGA, the sensor-assay potency score (higher = more potent) is -0.331.

As for TATTCGTGCTACATGAGGCTGA, the sensor-assay potency score (higher = more potent) amounted to 0.818.

For TGTCTATAGATAGTCTTCTGGT, the sensor-assay potency score (higher = more potent) was -0.567.

TTGTCTATAGATAGTCTTCTGG came in with a sensor-assay potency score (higher = more potent) of -0.685.

Consider TTAAATAATAAAATGTGTCTGA, for which the sensor-assay potency score (higher = more potent) is -0.11.

For TTTCTCTCTAGCTTGAGGCAGG, the sensor-assay potency score (higher = more potent) was -0.511.
